The values below come from PubChem BioAssay.

Unmarked numbers belong to inactive results. Activity calls are given as the source filed them.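 Rule for the calls, unless noted: active = mean inhibition above 46.68%, the untreated control wells mean plus 3 SD; inactive = the rest.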

Experiment [1] deals with Nuclear receptor coactivator 3 (Homo sapiens) (UniProt Q9Y6Q9). Briefly: NCOA3 GAL4-fusion reporter inhibition – cell-based, luminescence, quadruplicate, confirmation (AID 588792;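 active = mean inhibition over 43.08%, the solvent-only control mean plus 3 SD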;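 note: 0% = DMSO treated cells and 100% = gossypol at 36 µM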). The following applies: HEK293 GAL4-SRC3 luciferase reporter, at 3.6 µM, stronger effect = higher value. (Reporter assays use an easily measured gene product as a stand-in for the process of interest.)
Experiment [2] relates to transactivating tegument protein VP16 (Human herpesvirus 1), Gal4-VP16 luciferase reporter. Briefly: repression of VP16-driven luciferase reporter – cell-based, luminescence, high throughput, counter-screen for SRC3 inhibitor project (AID 588794; in the data active = inhibition above about 30%). The following applies: mammalian cells, at 3.6 µM, stronger effect = higher value.
The target of experiment [3] is Nuclear receptor coactivator 1 (Homo sapiens) (UniProt Q15788). As to the kind of experiment: NCOA1 GAL4-fusion reporter inhibition – cell-based, luminescence, quadruplicate, confirmation (AID 588820).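 Note: 0% = DMSO wells and 100% = gossypol 36 µM treated wells.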 The following applies: HEK293 GAL4-SRC1 luciferase reporter, at 3.6 µM, stronger effect = higher value.
Experiment [4] is described as follows: repression of VP16-driven luciferase reporter – cell-based, luminescence, high throughput, counter-screen for SRC1 inhibitor project (AID 588824; in the data active = inhibition above about 25%). The following applies: cell-based VP16 transactivation luciferase luminescence; at 3.6 µM; stronger effect = higher value.
For experiment [5], the system named is transactivating tegument protein VP16 (Human herpesvirus 1). As to the kind of experiment: compounds suppressing VP16-driven luciferase signal – cell-based, luminescence, single concentration, counter-screen for SRC2 inhibitor project (AID 652007; in the data active = inhibition above about 36%). The following applies: cell-based VP16 transactivation luciferase reporter, at 8.9 µM, stronger effect = higher value. (In general: Counterscreens check selectivity or assay interference.)

Experiment [6] concerns the target Nuclear receptor coactivator 2 (Homo sapiens) (UniProt Q15596). Briefly: inhibition of GAL4-SRC2 driven luciferase expression – cell-based, luminescence, HEK293, triplicate, confirmation (AID 652008;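 active = mean inhibition above 46.5%, the solvent-only control mean plus 3 SD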;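 note: 0% = DMSO-treated cells and 100% = Gossypol at 36 µM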). The following applies: HEK293 GAL4-SRC2 luciferase reporter, at 8.9 µM, stronger effect = higher value.

Nuclear receptor coactivator 1 (Homo sapiens), sequence (Q15788 whole entry, looked up, the tested form may be a part): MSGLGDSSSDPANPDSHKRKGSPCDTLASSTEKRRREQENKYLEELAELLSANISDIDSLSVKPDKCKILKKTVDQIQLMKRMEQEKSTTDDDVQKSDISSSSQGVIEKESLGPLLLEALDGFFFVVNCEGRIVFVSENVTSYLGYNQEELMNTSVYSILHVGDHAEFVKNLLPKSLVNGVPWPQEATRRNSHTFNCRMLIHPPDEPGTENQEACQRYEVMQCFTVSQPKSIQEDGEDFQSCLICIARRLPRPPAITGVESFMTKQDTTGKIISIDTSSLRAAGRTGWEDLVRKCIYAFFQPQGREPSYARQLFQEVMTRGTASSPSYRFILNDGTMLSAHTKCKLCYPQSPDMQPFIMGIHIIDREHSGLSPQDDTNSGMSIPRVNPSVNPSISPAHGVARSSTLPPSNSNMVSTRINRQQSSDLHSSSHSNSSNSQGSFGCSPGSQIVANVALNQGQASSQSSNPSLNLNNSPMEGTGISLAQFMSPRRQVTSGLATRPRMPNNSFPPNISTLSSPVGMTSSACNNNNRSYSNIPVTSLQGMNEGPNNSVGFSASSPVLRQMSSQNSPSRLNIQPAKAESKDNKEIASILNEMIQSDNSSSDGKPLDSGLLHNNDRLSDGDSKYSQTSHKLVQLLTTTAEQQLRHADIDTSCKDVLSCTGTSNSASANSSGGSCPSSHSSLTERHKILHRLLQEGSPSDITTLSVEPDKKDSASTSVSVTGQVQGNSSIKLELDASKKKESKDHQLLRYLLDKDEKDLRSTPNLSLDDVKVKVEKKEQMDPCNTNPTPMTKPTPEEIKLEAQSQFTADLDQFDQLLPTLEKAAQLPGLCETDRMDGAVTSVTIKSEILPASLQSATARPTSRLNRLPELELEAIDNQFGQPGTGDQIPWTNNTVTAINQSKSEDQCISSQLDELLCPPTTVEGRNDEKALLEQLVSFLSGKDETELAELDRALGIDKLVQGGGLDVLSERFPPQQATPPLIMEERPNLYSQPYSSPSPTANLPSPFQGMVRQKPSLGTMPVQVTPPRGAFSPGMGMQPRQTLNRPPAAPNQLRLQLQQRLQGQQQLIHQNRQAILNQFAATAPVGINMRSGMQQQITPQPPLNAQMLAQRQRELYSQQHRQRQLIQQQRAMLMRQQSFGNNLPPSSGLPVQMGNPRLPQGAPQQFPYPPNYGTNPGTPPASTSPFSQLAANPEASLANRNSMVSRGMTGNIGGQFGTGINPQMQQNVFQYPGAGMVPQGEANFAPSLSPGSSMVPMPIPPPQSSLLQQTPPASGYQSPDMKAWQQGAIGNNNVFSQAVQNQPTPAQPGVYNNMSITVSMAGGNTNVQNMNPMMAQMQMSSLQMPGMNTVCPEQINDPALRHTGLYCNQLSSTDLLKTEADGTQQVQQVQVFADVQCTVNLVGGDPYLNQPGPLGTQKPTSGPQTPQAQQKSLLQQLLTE
Nuclear receptor coactivator 2 (Homo sapiens), sequence (Q15596 whole entry, looked up, the tested form may be a part): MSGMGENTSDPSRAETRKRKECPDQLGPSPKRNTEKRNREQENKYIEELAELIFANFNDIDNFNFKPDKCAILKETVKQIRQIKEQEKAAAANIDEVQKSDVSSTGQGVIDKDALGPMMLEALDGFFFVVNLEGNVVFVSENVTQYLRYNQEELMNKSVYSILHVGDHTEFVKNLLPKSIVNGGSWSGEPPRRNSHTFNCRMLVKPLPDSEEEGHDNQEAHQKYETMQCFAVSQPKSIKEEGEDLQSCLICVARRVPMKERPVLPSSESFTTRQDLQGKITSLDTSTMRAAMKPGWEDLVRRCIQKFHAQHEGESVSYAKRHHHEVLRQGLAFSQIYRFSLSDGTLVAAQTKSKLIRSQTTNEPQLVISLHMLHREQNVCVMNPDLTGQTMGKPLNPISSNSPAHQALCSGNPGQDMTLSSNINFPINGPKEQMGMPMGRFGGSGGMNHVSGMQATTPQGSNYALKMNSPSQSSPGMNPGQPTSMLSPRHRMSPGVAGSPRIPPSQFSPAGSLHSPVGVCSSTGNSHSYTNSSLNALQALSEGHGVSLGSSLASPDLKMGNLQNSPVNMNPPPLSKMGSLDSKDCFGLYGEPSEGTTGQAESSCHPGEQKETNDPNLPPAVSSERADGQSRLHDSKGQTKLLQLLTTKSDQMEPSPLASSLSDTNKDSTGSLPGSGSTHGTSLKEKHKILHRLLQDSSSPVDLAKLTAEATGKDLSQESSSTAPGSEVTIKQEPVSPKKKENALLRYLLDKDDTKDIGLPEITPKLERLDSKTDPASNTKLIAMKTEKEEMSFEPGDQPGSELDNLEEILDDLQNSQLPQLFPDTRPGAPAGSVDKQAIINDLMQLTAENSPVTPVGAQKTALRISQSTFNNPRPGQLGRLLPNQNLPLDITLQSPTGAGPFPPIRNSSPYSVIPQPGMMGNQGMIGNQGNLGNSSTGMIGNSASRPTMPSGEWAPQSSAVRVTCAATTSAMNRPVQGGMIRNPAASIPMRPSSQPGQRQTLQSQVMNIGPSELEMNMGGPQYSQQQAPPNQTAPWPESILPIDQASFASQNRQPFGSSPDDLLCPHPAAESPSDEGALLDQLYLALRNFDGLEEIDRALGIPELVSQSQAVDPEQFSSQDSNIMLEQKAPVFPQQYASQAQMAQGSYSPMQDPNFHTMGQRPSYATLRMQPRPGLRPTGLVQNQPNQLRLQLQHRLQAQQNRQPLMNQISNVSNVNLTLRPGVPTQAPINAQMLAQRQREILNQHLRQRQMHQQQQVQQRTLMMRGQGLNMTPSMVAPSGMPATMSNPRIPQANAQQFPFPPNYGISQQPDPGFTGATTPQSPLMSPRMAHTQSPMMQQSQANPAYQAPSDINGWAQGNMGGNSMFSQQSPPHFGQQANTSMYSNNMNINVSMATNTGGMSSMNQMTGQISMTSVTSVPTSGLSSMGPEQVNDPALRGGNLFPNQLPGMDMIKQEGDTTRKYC
Nuclear receptor coactivator 3 (Homo sapiens), sequence (Q9Y6Q9 whole entry, looked up, the tested form may be a part): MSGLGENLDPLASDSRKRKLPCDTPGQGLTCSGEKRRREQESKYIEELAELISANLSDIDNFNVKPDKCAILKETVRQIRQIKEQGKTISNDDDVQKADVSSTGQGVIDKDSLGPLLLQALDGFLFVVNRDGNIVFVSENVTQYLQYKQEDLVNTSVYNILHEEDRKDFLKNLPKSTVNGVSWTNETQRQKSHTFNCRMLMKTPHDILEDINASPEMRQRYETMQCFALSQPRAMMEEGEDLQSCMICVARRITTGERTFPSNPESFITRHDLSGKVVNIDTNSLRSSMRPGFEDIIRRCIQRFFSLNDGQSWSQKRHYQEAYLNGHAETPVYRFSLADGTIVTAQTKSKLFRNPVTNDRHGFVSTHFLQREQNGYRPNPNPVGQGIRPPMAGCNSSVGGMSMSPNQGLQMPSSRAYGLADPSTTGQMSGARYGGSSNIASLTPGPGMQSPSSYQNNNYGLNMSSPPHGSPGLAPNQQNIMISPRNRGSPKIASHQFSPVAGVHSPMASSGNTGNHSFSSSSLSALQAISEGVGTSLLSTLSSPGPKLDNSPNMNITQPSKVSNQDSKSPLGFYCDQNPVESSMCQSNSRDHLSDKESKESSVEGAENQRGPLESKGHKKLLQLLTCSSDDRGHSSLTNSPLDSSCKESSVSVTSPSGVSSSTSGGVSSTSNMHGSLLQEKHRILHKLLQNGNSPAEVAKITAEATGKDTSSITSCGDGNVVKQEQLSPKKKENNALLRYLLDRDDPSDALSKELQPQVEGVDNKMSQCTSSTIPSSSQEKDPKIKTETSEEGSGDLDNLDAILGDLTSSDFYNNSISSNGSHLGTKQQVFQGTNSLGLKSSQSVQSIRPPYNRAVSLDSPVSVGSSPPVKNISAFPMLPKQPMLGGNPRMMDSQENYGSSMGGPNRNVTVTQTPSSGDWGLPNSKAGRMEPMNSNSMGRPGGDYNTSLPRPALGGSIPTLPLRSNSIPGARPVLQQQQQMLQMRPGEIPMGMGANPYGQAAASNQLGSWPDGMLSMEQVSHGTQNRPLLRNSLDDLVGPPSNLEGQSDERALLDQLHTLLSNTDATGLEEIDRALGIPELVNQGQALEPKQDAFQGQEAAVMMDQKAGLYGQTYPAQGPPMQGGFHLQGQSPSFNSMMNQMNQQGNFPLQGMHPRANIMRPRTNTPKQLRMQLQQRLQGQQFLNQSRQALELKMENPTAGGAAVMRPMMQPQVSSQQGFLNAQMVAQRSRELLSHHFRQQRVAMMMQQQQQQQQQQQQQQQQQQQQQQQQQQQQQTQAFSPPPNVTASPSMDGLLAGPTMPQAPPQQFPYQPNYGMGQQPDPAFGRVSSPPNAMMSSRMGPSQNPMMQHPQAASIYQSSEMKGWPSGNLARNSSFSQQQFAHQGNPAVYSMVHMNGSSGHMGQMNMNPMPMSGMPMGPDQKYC

As for `CN(C)C=Nc1ncc2c3ccccc3n(CCN(C)C)c2c1C#N`, the inhibition is 48.6% (active) in experiment [1]; 29.9% (active) in experiment [2]; 48.9% (active) in experiment [3]; 33.2% (active) in experiment [4]; -1.55% in experiment [5]; 9.25% in experiment [6].

For the compound `COc1cccc(Nc2ncnc3ccc(Br)cc23)c1`, the inhibition in experiment [1] is 43.5% (active); in experiment [2], 31% (active); in experiment [3] it was 51% (active); in experiment [4], 30.9% (active); in experiment [5], -7.29%; in experiment [6] it was 34.5%.

As to `CN1CCN(c2ccc(NC(=O)N3CCc4ccccc43)cc2)CC1`, the inhibition is 32.5% in experiment [1]; 13.4% in experiment [2]; -43.7% in experiment [3]; -20.3% in experiment [4]; -18.3% in experiment [5]; 53.1% (active) in experiment [6].

Turning to `COc1ccc(C(=O)CN2C(=O)c3ccccc3S2(=O)=O)cc1`, the inhibition is 57.4% (active) in experiment [1]; 57.1% (active) in experiment [2]; -21.8% in experiment [3]; 55.6% (active) in experiment [4]; 72.1% (active) in experiment [5]; 78.4% (active) in experiment [6].

Take `c1csc(C2=Nn3c(nnc3-c3ccncc3)SC2)c1`: the inhibition was 72.9% (active) in experiment [1]; 58.1% (active) in experiment [2]; 67.9% (active) in experiment [3]; 50.8% (active) in experiment [4]; 29.6% in experiment [5]; 62.6% (active) in experiment [6].

In the case of `CCOc1ccc(/C=C2\SC(=S)N(CCC(=O)O)C2=O)cc1`, the inhibition is 29% in experiment [1]; -33.1% in experiment [2]; 39.5% in experiment [3]; -38.8% in experiment [4]; -7.9% in experiment [5]; 84.6% (active) in experiment [6].

On to `CC(/C=C1\SC(=O)N(CCCC(=O)O)C1=O)=C\c1ccccc1`, for which the inhibition in experiment [1] is 79% (active); in experiment [2], 73.6% (active); in experiment [3], 71.9% (active); in experiment [4], 69.2% (active); in experiment [5] it was 90.3% (active); in experiment [6], 95.4% (active).

For the compound `COc1ccc(-c2cc3nc(C)n(N)c(=O)c3s2)cc1`, the inhibition is 57.6% (active) in experiment [1]; 41.7% (active) in experiment [2]; 19.4% in experiment [3]; 39.4% (active) in experiment [4]; 72% (active) in experiment [5]; 83.8% (active) in experiment [6].

Take `Nc1ccccc1Nc1cccc(C(F)(F)F)c1`: the inhibition was 25.9% in experiment [1]; 18.6% in experiment [2]; -6.37% in experiment [3]; 13.5% in experiment [4]; 6.37% in experiment [5]; 43.7% in experiment [6].

In the case of `OCCCNc1ncnc2scc(-c3ccc(Cl)cc3)c12`, the inhibition is 62.6% (active) in experiment [1]; 47.1% (active) in experiment [2]; 62.6% (active) in experiment [3]; 39.2% (active) in experiment [4]; 5.28% in experiment [5]; 46.5% (active) in experiment [6].

Take `CCOC(=O)c1cccc(NS(=O)(=O)c2ccc(NC(C)=O)cc2)c1`: the inhibition in experiment [1] is 43.5% (active); in experiment [2], 35.8% (active); in experiment [3] it was 40.5%; in experiment [4], 26.5% (active); in experiment [5], -6.82%; in experiment [6], 40.8%.

For the compound `Cc1c([N+](=O)[O-])c2ccc(O)cc2n1-c1ccccc1`, the inhibition in experiment [1] is 53.5% (active); in experiment [2], 31.6% (active); in experiment [3] it was 55.4% (active); in experiment [4] it was 30.1% (active); in experiment [5] it was 2.8%; in experiment [6] it was 35.8%.

On to `Cc1ccc(S(=O)(=O)c2ccc([N+](=O)[O-])cn2)cc1`, for which the inhibition in experiment [1] is 25.7%; in experiment [2], -18.7%; in experiment [3], -25.7%; in experiment [4], -32.7%; in experiment [5], 13%; in experiment [6] it was 23.4%.

As for `CC1CCc2nc(NC(=O)C3COc4ccccc4O3)sc2C1` (configuration not stated), the inhibition in experiment [1] was 9.01%; in experiment [2], -11.5%; in experiment [3], -134%; in experiment [4], -51.9%; in experiment [5] it was -16.9%; in experiment [6], 36.4%.

Turning to `CCOc1cc(CNc2ccc3c(c2)OCCO3)cc(Br)c1OCC`, the inhibition in experiment [1] is 25.4%; in experiment [2], 20.9%; in experiment [3], -11.6%; in experiment [4] it was 20.8%; in experiment [5], -27.7%; in experiment [6], -1.58%.

Turning to `Cc1[nH]ccc2c1[nH]c1cc(=O)ccc12`, the inhibition is 56% (active) in experiment [1]; 39.5% (active) in experiment [2]; 59.1% (active) in experiment [3]; 38.7% (active) in experiment [4]; 3.4% in experiment [5]; 26% in experiment [6].

With `CC(C)c1ccc(/C=C2\SC(=S)N(CCC(=O)N3CCCCC3CCO)C2=O)cc1` (configuration not stated), the inhibition in experiment [1] is 23.5%; in experiment [2], -27.8%; in experiment [3] it was 10.1%; in experiment [4], -48.1%; in experiment [5], -75%; in experiment [6], 76.4% (active).

`O=C(CCCc1nc(-c2ccccc2Cl)no1)NC1CCCC1`: the inhibition in experiment [1] was 36.4%; in experiment [2], -6.22%; in experiment [3] it was 22.9%; in experiment [4], -0.83%; in experiment [5], 26.2%; in experiment [6], 92.2% (active).

As for `CC(=O)c1ccc(-n2c(C)c(C(C)=O)c3cc(O)ccc32)cc1`, the inhibition was 63% (active) in experiment [1]; 45.6% (active) in experiment [2]; 45.9% in experiment [3]; 46.7% (active) in experiment [4]; 2.74% in experiment [5]; 54.7% (active) in experiment [6].

With `O=C(O)C1CC=CCC1C(=O)Nc1ccc2c(c1)OCCO2` (configuration not stated), the inhibition in experiment [1] was -15.8%; in experiment [2], -7.19%; in experiment [3], -47.1%; in experiment [4], -8.13%; in experiment [5], -13.1%; in experiment [6] it was 6.92%.

On to `CCn1c2ccccc2c2cnc(N=CN(C)C)c(C#N)c21`, for which the inhibition in experiment [1] is 32%; in experiment [2] it was 19.6%; in experiment [3], 28.3%; in experiment [4], 21.4%; in experiment [5], -28.4%; in experiment [6], -0.33%.

Consider `O=C(CCl)N1N=C(c2ccco2)CC1c1ccco1` (configuration not stated), for which the inhibition is 59.1% (active) in experiment [1]; 12.5% in experiment [2]; 32.7% in experiment [3]; 4.7% in experiment [4]; 36.6% (active) in experiment [5]; 67.9% (active) in experiment [6].

The inhibition is the drop in the measured response relative to a control, in per cent.
